This is part of a sample that, as a whole, favours compounds with a hit. Of some 83,000 tested, about 20% had one in any assay.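 Cells were grown in 96-well plates and exposed to the test compound at a single concentration for 48 hours; results are reported as percent growth, with values below 10 considered active.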 A number with no mark means an inactive call. Activity calls are given as the source filed them.

Test systems include DU-145 prostate; K-562 leukemia; MALME-3M melanoma; MDA-MB-231 breast; RXF 393 renal; SF-268 CNS; SF-295 CNS; SF-539 CNS; UACC-257 melanoma; M14 melanoma; HCT-15 colon; HT29 colon; SNB-75 CNS; SNB-19 CNS; U251 CNS; PC-3 prostate; SK-MEL-5 melanoma; UACC-62 melanoma; LOX IMVI melanoma; SK-MEL-28 melanoma.
Common to all, as to assay: NCI-60 one-dose screen, 48 h (100 = growth as untreated, 0 = no growth, -100 = all killed)
What all share (conditions): 10 µM unless noted

For `Oc1ccc(O)c(-[n+]2ccccc2)c1`, the growth in the assay with DU-145 prostate is 108%; with K-562 leukemia, 107%; in the assay on MALME-3M melanoma, 112%; in the assay on MDA-MB-231 breast it was 110%; with RXF 393 renal it was 106%; with SF-268 CNS, 102%. For the same molecule, the growth was 110% in the assay with SF-295 CNS; 108% in the assay with SF-539 CNS; 95.1% in the assay on UACC-257 melanoma; 103% in the assay on M14 melanoma; 105% in the assay with HCT-15 colon; 93.6% in the assay with HT29 colon. Further, the growth was 104% in the assay on SNB-75 CNS; 100% in the assay with SNB-19 CNS; 97.1% with U251 CNS; 92.5% with PC-3 prostate; 97.7% with SK-MEL-5 melanoma; 103% in the assay with UACC-62 melanoma. Also, the growth in the assay on LOX IMVI melanoma is 95.7%; in the assay with SK-MEL-28 melanoma it was 116%.
Turning to `CC(C)C(=O)Nc1nc2c(s1)CCCc1ccn(S(=O)(=O)c3ccccc3)c1-2`, the growth was 98.8% in the assay on DU-145 prostate; 73.8% in the assay on K-562 leukemia; 114% with MALME-3M melanoma; 108% with MDA-MB-231 breast; 119% in the assay on RXF 393 renal; 99.2% in the assay with SF-268 CNS. For the same molecule, the growth in the assay on SF-295 CNS is 90.6%; in the assay on SF-539 CNS it was 100%; with UACC-257 melanoma it was 93.7%; in the assay with M14 melanoma it was 96.9%; with HCT-15 colon it was 94%; with HT29 colon, 83.7%. Moreover, the growth with SNB-75 CNS is 89.4%; with SNB-19 CNS, 110%; in the assay on U251 CNS it was 102%; with PC-3 prostate, 85.3%; in the assay on SK-MEL-5 melanoma, 93.3%; in the assay on UACC-62 melanoma, 87%. The growth was 96.9% with LOX IMVI melanoma and 106% with SK-MEL-28 melanoma.
Turning to `C#C[C@@]1(O)[C@@H](CO)O[C@@H](n2cc(C(F)(F)F)c3c(N)ncnc32)[C@@H]1O`, the growth is 10.2% in the assay with DU-145 prostate; 5.44% (active) with K-562 leukemia; -22% (active) in the assay on MALME-3M melanoma; 14% in the assay with MDA-MB-231 breast; -30.3% (active) in the assay on RXF 393 renal; 11.9% with SF-268 CNS. For the same molecule, the growth was 7.42% (active) in the assay on SF-295 CNS; -25.3% (active) in the assay on SF-539 CNS; 21% with UACC-257 melanoma; 9.25% (active) in the assay with M14 melanoma; 3.11% (active) in the assay with HCT-15 colon; 0.254% (active) with HT29 colon. Also, the growth in the assay with SNB-75 CNS is -54.8% (active); in the assay with SNB-19 CNS, 10.7%; with U251 CNS, 6.37% (active); in the assay on PC-3 prostate, 14%; with SK-MEL-5 melanoma, -65.5% (active); with UACC-62 melanoma it was -1.29% (active). Further, the growth was -23.6% (active) with LOX IMVI melanoma and 28.1% with SK-MEL-28 melanoma.
Consider `CC(C)(c1ccc(OCC(O)CNCc2ccco2)cc1)c1ccc(OCC(O)CNCc2ccco2)cc1` (stereo not given), for which the growth in the assay on DU-145 prostate is 92%; in the assay on K-562 leukemia it was 60.8%; in the assay with MALME-3M melanoma it was 98%; in the assay with MDA-MB-231 breast it was 62.4%; in the assay with RXF 393 renal, 76.4%; in the assay on SF-268 CNS it was 77.7%. For the same molecule, the growth in the assay with SF-295 CNS was 95.2%; in the assay with SF-539 CNS, 89.7%; in the assay on UACC-257 melanoma, 92.8%; in the assay with M14 melanoma, 92.1%; with HCT-15 colon it was 82.8%; in the assay on HT29 colon, 78.5%. For the same molecule, the growth with SNB-75 CNS is 80.1%; with SNB-19 CNS, 96.4%; with U251 CNS it was 70.1%; with PC-3 prostate, 75.6%; with SK-MEL-5 melanoma it was 91.7%; in the assay with UACC-62 melanoma, 104%. In addition, the growth with LOX IMVI melanoma was 86.1%; in the assay with SK-MEL-28 melanoma, 101%.
Take `O=C(Nc1ccc(-n2ccc3c(NC(=O)c4ccccc4)nccc32)cc1)Nc1cccc(C(F)(F)F)c1`: the growth with DU-145 prostate was 31.8%; with K-562 leukemia, 21.2%; in the assay with MALME-3M melanoma it was 73.4%; in the assay on MDA-MB-231 breast, 63.7%; with RXF 393 renal, 10.3%; in the assay with SF-268 CNS, 51.8%. Besides, the growth in the assay on SF-295 CNS is 37.1%; in the assay on SF-539 CNS, 44.8%; in the assay with UACC-257 melanoma, 68.8%; in the assay with M14 melanoma, 43.7%; in the assay on HCT-15 colon, 19.7%; with HT29 colon it was -0.934% (active). For the same molecule, the growth in the assay on SNB-75 CNS is 74.3%; with SNB-19 CNS, 65.8%; in the assay with U251 CNS, 32.3%; in the assay on PC-3 prostate, 13.6%; in the assay on SK-MEL-5 melanoma, 53.6%; with UACC-62 melanoma, 78.6%. The growth with LOX IMVI melanoma was 26.6%; in the assay with SK-MEL-28 melanoma, 60.3%.
Take `Cc1ccc(-c2cn3cc([N+](=O)[O-])ccc3n2)cc1`: the growth is 68.8% in the assay on DU-145 prostate; 82% with K-562 leukemia; 103% in the assay with MALME-3M melanoma; 79.1% with MDA-MB-231 breast; 90.4% with RXF 393 renal; 77.3% with SF-268 CNS. The growth in the assay with SF-295 CNS is 101%; in the assay on SF-539 CNS, 91.2%; in the assay with UACC-257 melanoma, 87.4%; in the assay on M14 melanoma, 72.5%; in the assay with HCT-15 colon, 80.2%; in the assay with HT29 colon, 91.6%. The growth with SNB-75 CNS was 77.5%; with SNB-19 CNS, 92.1%; with U251 CNS, 85.6%; in the assay with PC-3 prostate it was 77.1%; in the assay on SK-MEL-5 melanoma it was 58.9%; in the assay with UACC-62 melanoma, 82.6%. In addition, the growth in the assay with LOX IMVI melanoma was 58.3%; with SK-MEL-28 melanoma it was 94.3%.
As to `COc1ccc(NC(=O)COCCOCCNC[C@@H]2C(=O)O[C@H]3[C@H]2CC/C(COC(=O)OC/C2=C/CC[C@@]4(C)O[C@H]4[C@H]4OC(=O)[C@@H](CN(C)C)[C@@H]4CC2)=C\CC[C@@]2(C)O[C@@H]32)c(O)c1C(N)=O`, the growth was 57% in the assay on DU-145 prostate; 5.46% (active) with K-562 leukemia; -21.1% (active) in the assay with MALME-3M melanoma; 21.8% with MDA-MB-231 breast; -40.5% (active) in the assay on RXF 393 renal; 91.5% in the assay on SF-268 CNS. In addition, the growth with SF-295 CNS was 105%; in the assay with SF-539 CNS, 46.4%; with UACC-257 melanoma, 40.5%; in the assay on M14 melanoma it was 53.9%; with HCT-15 colon, 17.1%; in the assay with HT29 colon, 14%. In addition, the growth in the assay with SNB-75 CNS is 84.1%; in the assay with SNB-19 CNS, 94.1%; in the assay on U251 CNS, 80.8%; in the assay with PC-3 prostate it was 80.2%; in the assay with SK-MEL-5 melanoma it was 85.7%; in the assay on UACC-62 melanoma, 43%. Further, the growth in the assay on LOX IMVI melanoma was 35.1%; in the assay on SK-MEL-28 melanoma, -6.54% (active).

Source of the values: PubChem BioAssay (NCI).
